ELG1 genotoxic – inducers of genotoxicity in HEK293T ELG1-luciferase cells. HEK293T ELG1-luciferase reporter, luminescence, 16 h. Potency, µM (doses to about 46 µM), without a hit: at the top dose activity change, positive = activation, most hits filed as activators. hit rate 1.3% among 330,000. AID 504466; also: % of control where 0% means no effect; nearly all actives have a fitted effect of over 60% in size
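ELG1-luciferase HEK293T cells, 2,000/well; compound pinned in; 16 hr, 37 °C, 5% CO2; ONE-Glo, 30 min RT; luminescence on CCD imager.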
KinaseGlo FLuc – Kinase-Glo luciferase inhibition (counter-screen). AID 1379. Kinase-Glo luciferase, ATP luminescence, 8 min. Potency, µM (highest dose often 38.3 µM), without a hit: at the highest dose activity change, negative = inhibition, actives largely listed as inhibitors. hit rate 0.28% among 200,000; also: % is scaled to controls: 0 for no effect and ±100 for the full control effect; nearly all actives have a fitted effect of over 60% in size
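Light output from Kinase-Glo luciferase with luciferin and 10 uM ATP in 50 mM imidazole pH 7.2, KCl, MgCl2, Tween 20, BSA; compound pin-delivered, 8-min ambient incubation, then luminescence read.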
Rab9 prom act – activates the Rab9 promoter; Huh7 Rab9 promoter-luciferase reporter, luminescence, 24 h; Potency, µM (doses to about 9.22 µM), for inactives: at the highest dose activation, negative = inhibition, usual class: activators; hit rate 2.8% among 320,000; also: % of control where 0% means no effect; nearly all actives have a fitted effect of over 60% in size
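Stable Rab9-luc Huh7, 1500 cells/well, 2 h settle; cmpd in DMSO, 24 h, 37 °C/5% CO2; luciferase reagent 10 min RT; luminescence.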
NPC1 promoter act – NPC1 promoter activation; Huh7 NPC1 promoter luciferase reporter, 24 h; Potency, µM (doses to about 9.22 µM), without a hit: at the highest dose activation, most hits filed as activators; hit rate 2.4% among 320,000; also: % of control where 0% means no effect; nearly all actives have a fitted effect of over 60% in size
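Huh7 cells stably carrying NPC1 promoter–luciferase, plated in Opti-MEM with 10% FBS for 2 h, were exposed to compound in DMSO for 24 h at 37 °C; luciferase reagent was added for 10 min and luminescence read.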
SMN2 splice up – increases expression of the SMN2 splice variant | HEK293 SMN2-luciferase splicing reporter, luminescence, 30-36 h | Potency, µM (top dose mostly 46.1 µM), for inactives: top-dose activity change, positive = activation, hits mostly activators | AID 1458 | hit rate 2.8% among 210,000; also: % of control where 0% means no effect; nearly all actives have a fitted effect of over 55% in size
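qHTS luciferase splicing reporter: luminescence rises when SMN2 exon 7 is included in transfected HEK293 cells. Compound exposure lasted 30-36 h at 37C, with 4.5 mM final sodium butyrate as control, followed by a ONE-Glo read.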
FLuc counter – counter-screen for miR-21 project: firefly luciferase inhibitors or activators | P08659 | purified FLuc, Km substrates, luminescence inhibition | Potency, µM (highest dose often 57.5 µM), without a hit: at the highest dose activity change, negative = inhibition, most hits filed as inhibitors | hit rate 6.9% among 360,000;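 also: plate controls were vehicle for no effect and reference inhibitor for full effect; nearly all actives have a fitted effect of over 55% in size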
Target sequence (P08659 whole entry, looked up): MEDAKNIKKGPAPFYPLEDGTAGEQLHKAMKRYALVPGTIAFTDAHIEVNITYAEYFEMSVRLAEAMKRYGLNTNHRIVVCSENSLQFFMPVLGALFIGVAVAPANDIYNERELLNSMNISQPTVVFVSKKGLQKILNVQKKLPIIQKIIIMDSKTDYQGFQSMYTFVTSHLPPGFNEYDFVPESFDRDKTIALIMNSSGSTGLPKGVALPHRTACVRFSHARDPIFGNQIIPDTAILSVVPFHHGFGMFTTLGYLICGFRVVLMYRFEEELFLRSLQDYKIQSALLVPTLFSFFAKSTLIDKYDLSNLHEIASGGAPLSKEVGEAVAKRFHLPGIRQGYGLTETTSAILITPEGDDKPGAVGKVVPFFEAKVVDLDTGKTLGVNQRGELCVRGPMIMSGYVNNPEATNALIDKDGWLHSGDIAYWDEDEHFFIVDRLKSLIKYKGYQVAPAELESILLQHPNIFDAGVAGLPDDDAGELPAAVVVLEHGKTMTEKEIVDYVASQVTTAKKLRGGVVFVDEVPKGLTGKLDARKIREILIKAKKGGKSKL
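Biochemical qHTS of compounds, final roughly 60 µM downward over six points, against 10 nM purified firefly luciferase using Km concentrations of substrates (10 uM D-luciferin, 10 uM ATP) in Tris acetate pH 7.5 buffer; luminescence output.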
* hit, by the source's call; ? = inconclusive; . = not tested or not shown; [ ] = remark or other dose. Sampled rows, rich in hits. Any-hit rate of the full collection: about 7.4%. Calls follow the shape of the dose curve; as a rule, active = well fitted curve in the direction sought with a large enough effect; inconclusive = small, poorly fitted or top-dose-only effect, or another doubt; inactive = no such curve, though single readings can be large; an effect the other way counts as inactive or inconclusive. Potency is read from the fitted curve at half-maximal effect.

SMILES | ELG1 genotoxic | KinaseGlo FLuc | Rab9 prom act | NPC1 promoter act | SMN2 splice up | FLuc counter
CCOc1ccc(C(=O)Nc2ccccc2-c2ccccc2)cc1Cl | -0.3% | 1.6% | 1.9% | -2.7% | -14.7% | -1.9%
O=C(COc1ccc(Cl)cc1Cl)Nc1ccccn1 | -10.8% | 1.58µM* | 0.1µM* | ? | -13.2% | 0.0757µM*
O=C(/C=C/c1ccco1)Nc1nc(-c2ccccc2)cs1 | 13.5% | -2.4% | 2.51µM* | 2.82µM* | 11.2µM* | 4.78µM*
Cc1ccc(CNC(=O)c2c(-c3ccc(Br)cc3)noc2C)o1 | . | . | . | . | . | -17.7%
S=C(Nc1ccc2[nH]ccc2c1)NC1CCCCC1 | 10.9% | . | 2.51µM* | 2.51µM* | . | 13.5µM*
N#CC1=C2Sc3ccccc3N2CCCC1=O | ? | -4.4% | ? | ? | 5.9% | -18.9%
CCN(CC)C(=O)c1cc2c(=O)n3ccccc3nc2s1 | 16.4µM* | -5.5% | 28.6% | 24.2% | ? | ?
CCNC(=O)COc1ccc(Br)cc1Cl | ? | -0.3% | 29.6% | 25.8% | 10.3% | ?
Cc1nnc(SCc2ccc(F)cc2Cl)s1 | ? | -1.5% | ? | 3.55µM* | ? | 23.9µM*
Nc1ccc2nn(-c3ccc(F)cc3)nc2c1 | 3.26µM* | . | 1.41µM* | 0.891µM* | . | 4.26µM*
CC(=O)Oc1ccc(C(=O)Nc2cccc(NC(=O)c3ccco3)c2)cc1 | -6.1% | . | 7.0% | -16.7% | . | 15.1µM*
COc1ccccc1N1CCN(/N=C/c2ccc(C(=O)O)cc2)CC1 | ? | . | 0.708µM* | 1µM* | . | 2.69µM*
COc1cccc(C(=O)Cn2c(=N)n(C)c3ccccc32)c1 | 0.366µM* | 2.6% | ? | 0.562µM* | 1.26µM* | 1.2µM*
CCOc1ccc(-c2nn(CC(=O)NC3CCCCC3)c3c2cnc2ccc(C)cc23)cc1 | . | . | . | . | . | -1.0%
CCC(=O)Nc1ccc(C(=O)NNC(=O)c2cccs2)cc1 | 6.5% | 2.6% | 2.4% | 0.9% | 2.4% | 3.7%
Cc1cc(/C=C2/C(=N)N3C(=NC2=O)SN=C3S(C)(=O)=O)c(C)n1-c1ccc(F)cc1 | ? | 13.5% | 13.8% | 29.5% | ? | 1.51µM*
O=C(NN1CCOCC1)c1ccc(Cl)cc1[N+](=O)[O-] | 4.2% | . | 13.0% | -1.7% | . | 1.7%
COc1ccc(C(=O)NCCSc2ccccn2)cc1 | 1.03µM* | -0.2% | 0.398µM* | 0.708µM* | 2.82µM* | 2.13µM*
CC(=O)Nc1ccc(NC(=O)/C(Cl)=C/c2ccccc2)cc1 | -0.7% | 0.9% | ? | 23.3% | -6.0% | 10.7µM*
CCOc1ccc(NC(=O)CN(C)C(=O)CC2OC(=O)c3ccccc32)cc1OCC (stereo not drawn) | 0.4% | . | -4.9% | -7.3% | . | 3.6%
COc1ccc(OC)c(S(=O)(=O)Nc2c(NC3CCCCC3)c3ccccc3oc2=O)c1 | -1.4% | . | -5.2% | -8.8% | . | 0.3%
CCC(=O)Nc1cccc(NC(=S)NC(=O)c2ccccc2C)c1 | -0.1% | -0.1% | ? | ? | 18.3% | 15.1µM*
O=C(Nc1nnc(SCCN2CCOCC2)s1)C1CC(=O)N(c2ccccc2)C1 (stereo not drawn) | -1.7% | . | 3.0% | -3.3% | . | -1.6%
C(=N\Nc1nn2cnnc2c2ccccc12)/c1ccco1 | 3.8% | -17.6% | -3.5% | -0.3% | -27.9% | -12.1%
Cc1cccc(N(CC(=O)N(C)Cc2ccccc2)S(=O)(=O)c2ccccc2)c1C | . | . | . | . | -1.6% | 2.4%
SMILES | ELG1 genotoxic | KinaseGlo FLuc | Rab9 prom act | NPC1 promoter act | SMN2 splice up | FLuc counter
O=C(Nc1ccc(/C=C/c2nc3ccccc3o2)cc1)c1c(F)cccc1F | 1.46µM* | -0.1% | 2µM* | 3.16µM* | 8.91µM* | 2.13µM*
CCOc1ccc(NC(=O)c2ccc3c(c2)CCN3S(=O)(=O)CC)cc1 | . | . | . | . | . | -16.9%
CC(NC(N)=O)C(=O)OCC(=O)c1ccc(-c2ccccc2)cc1 (stereo not drawn) | 6.9% | -5.7% | 17.7% | 9.6% | 25.6% | 12µM*
COc1ccc(NC(C)=O)cc1S(=O)(=O)NCCc1ccccn1 | 2.5% | . | -0.5% | -2.5% | . | 0.8%
CCCN(CCC)c1ncnc2c1cnn2-c1ccc(OC)cc1 | 1.16µM* | 0.6% | 0.447µM* | 0.708µM* | ? | 2.39µM*
O=C(Cc1ccccc1)N/N=C/c1ccc(OCC(=O)Nc2ccccc2)cc1 | -2.2% | 3.1% | 8.6% | -0.6% | -5.3% | -0.4%
O=C(O)c1ccccc1SCc1cn2ccccc2n1 | 3.6% | -3.6% | 8.6% | -0.3% | 14.1% | ?
CCc1ccc(NC(=O)COC(=O)CCc2nc3cc(S(=O)(=O)N(CC)CC)ccc3n2C)cc1 | 5.6% | 2.0% | 2.1% | -2.1% | 5.1% | ?
Cc1ccc(C(C2C(=O)CC(C)(C)CC2=O)C2C(=O)CC(C)(C)CC2=O)s1 | 4.1% | -1.0% | 0.3% | 1.3% | -1.9% | 21.3µM*
COc1cccc(OC)c1OCCCOc1cccc2cccnc12 | 13.0% | -8.0% | 3.16µM* | ? | ? | 16.9µM*
CCCc1nc2ccccc2c(C(=O)OCC(=O)N2CCc3ccccc32)c1CC | -12.7% | -1.5% | -1.9% | -1.2% | -51.4% | ?
O=C(Nc1nnc(-c2cc(Cl)ccc2Cl)o1)C1=COCCO1 | 3.2% | . | -1.9% | 10.7% | . | -29.7%
Cc1cc(C(=O)COC(=O)c2cc(Cl)c(O)c(Cl)c2)c(C)n1C | 7.6% | . | 9.0% | 1.4% | . | 16.9µM*
O=C(c1ccc(C(F)(F)F)cc1)n1ccc(-c2cccs2)n1 | 0.2% | . | 1.4% | -3.2% | . | 15.1µM*
C/C(=N\NC(=O)C1CC1)c1ccc(NC(=O)c2ccc(Br)o2)cc1 | ? | -7.9% | 12.1%[1.84 µM] | ? | 22.3% | -3.7%
Cc1onc(-c2ccccc2)c1C(=O)Nc1nc(-c2cc(F)ccc2F)cs1 | ? | -6.0% | -1.6% | -2.7% | 10.9% | ?
Cc1cc(C)cc(NC(=O)CSc2oc(-c3ccccc3)nc2S(=O)(=O)c2ccccc2)c1 | . | . | . | . | 3.8% | -3.0%
COc1ccc(/C=C/C2=NN(C)C(=O)CC2)cc1 | ? | ? | 2.82µM* | 2µM* | 11.2µM* | 10.7µM*
Brc1ccc(-c2csc(NNC3=NCCCCC3)n2)cc1 | -3.0% | . | -6.4% | 5.9% | . | 19µM*
N#Cc1c(N2C(=O)Nc3ccccc3N2O)sc2c1CCCC2 | 11.1% | 2.1% | 8.2% | 18.2% | -6.5% | 13.5µM*
CN1CCN(C2=C(Cl)C(=O)N(CCc3ccccc3)C2=O)CC1 | 13.6% | 3.9% | ? | 19.3% | 12.6µM* | ?
N[C@@H](CCS(=O)O)C(=O)O | . | . | . | . | -3.1% | .
Cc1cnc(NC(=O)Cc2ccccc2Cl)s1 | 8.4% | . | 2.9% | -1.8% | . | 3.5%
O=C(CN1C(=O)/C(=C/c2ccccc2)SC1=S)NC1CCS(=O)(=O)C1 (stereo not drawn) | -0.5% | . | 0.0% | -8.2% | . | -17.6%
